Experimental data as given in PubChem BioAssay (Tox21).
Activity calls are given as the source filed them. Unless noted, calls come from the whole dose curve; as a rule, active = well fitted curve in the direction sought with a large enough effect in the repeat runs; inconclusive = weak or mixed curves; inactive = no such curve, though single readings can be large; an effect the other way counts as inactive or inconclusive.

What was measured:
[1] = qHTS assay for small molecules that induce genotoxicity in human embryonic kidney cells expressing luciferase-tagged ATAD5 (AID 651632); note: nearly all actives have a fitted effect of over 15% in size
Method in brief: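 Reporter cells (HEK293T) express luciferase-tagged ATAD5, a protein that accumulates after DNA damage. Treat 16 hr at 37C/5% CO2, add Amplite, wait 30 min at RT, and read luminescence.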

[2] = qHTS assay for small molecule agonists of the p53 signaling pathway - cell viability (AID 651633; calls by dose curve; note: nearly all actives have a fitted effect of over 30% in size; note: potency is the fitted concentration of half-maximal effect)
Method in brief: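 Viability counter-read: CellTiter-Glo luminescence (30 min, room temperature) in the same p53RE-bla plates. These plates had been exposed to compounds for 16 h at 37 C.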

[3] = qHTS assay for small molecules that induce genotoxicity in human embryonic kidney cells expressing luciferase-tagged ATAD5 - cell viability (AID 651634; calls by dose curve; note: nearly all actives have a fitted effect of over 25% in size)
Method in brief: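 Seeding of 2,000 HEK293T ATAD5-luciferase cells per well preceded pin-tool compound transfer. Plates sat 15.5 hr at 37C under 5% CO2, then fluorescence was read after 30 min with CellTiter-Fluor.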

[4] = qHTS assay for small molecule disruptors of the mitochondrial membrane potential - cell viability (AID 720634; calls by dose curve;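 note: human HepG2 liver cancer cells; series mostly up to about 83 µM; nearly all actives have a fitted effect of over 20% in size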)
Method in brief: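 Measuring cytotoxicity alongside mitochondrial potential, the screen quantified ATP by luminescence in HepG2 cells after 1 hr compound incubation and a 30 min room-temperature CellTiter-Glo step.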

[5] = qHTS assay for small molecule disruptors of the mitochondrial membrane potential (AID 720635); note: potency is the fitted concentration of half-maximal effect
Method in brief: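 Mitochondrial membrane potential tracked with Mito-MPS dye, red aggregates (ex 540/em 590 nm) against green monomers (ex 490/em 535 nm). Compound treatment 1 hr at 37C, dye 30 min in HepG2.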

[6] = qHTS assay to test for compound auto fluorescence at 590 nm (red) in HepG2 cells (AID 720674)
Method in brief: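 1 hr compound incubation on HepG2 cells, 37 C, 5% CO2; plate read ex 540 nm / em 590 nm; intensities reported as Rose Bengal sodium equivalents.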

[7] = qHTS assay to test for compound auto fluorescence at 535 nm (green) in HepG2 cells (AID 720675)
[8] = qHTS assay to test for compound auto fluorescence at 460 nm (blue) in HEK293 cells (AID 720678)
Method in brief: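 Measured: blue fluorescence (Ex 405/Em 460 nm) of compound-treated HEK293 cells, incubated overnight at 37C with 5% CO2 and scaled to triamterene equivalents.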

[9] = qHTS assay to test for compound auto fluorescence at 590 nm (red) in HEK293 cells (AID 720679)
Method in brief: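 Using HEK293 cells at 2,000 per well, the screen added 23 nL of each compound after cell attachment and incubated overnight (37C, 5% CO2). The plate reader then captured red-label fluorescence, Ex/Em 540/590nm.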

[10] = qHTS assay to test for compound auto fluorescence at 535 nm (green) in HEK293 cells (AID 720680)
[11] = qHTS assay to test for compound auto fluorescence at 460 nm (blue) in HEK293 cell free culture (AID 720681)
Method in brief: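 Blue fluorescence (Ex 405/Em 460 nm, triamterene-equivalent) was read immediately after pin transfer of compound or DMSO into medium (DMEM, 10% FBS) without cells.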

[12] = qHTS assay to test for compound auto fluorescence at 535 nm (green) in HEK293 cell free culture (AID 720682)
Method in brief: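 Fluorescein serves as the green reference fluorophore; each compound's intrinsic emission at 535 nm (excitation 485 nm) is reported as an equivalent amount of that dye, measured in serum-containing DMEM without cells.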

[13] = qHTS assay to test for compound auto fluorescence at 590 nm (red) in HepG2 cell free culture (AID 720684)
Method in brief: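 Steps: dispense MEM/10% FBS medium, no cells; pin compound or DMSO vehicle; read red channel, Ex/Em 540/590 nm. Output given as Rose Bengal sodium equivalents.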

[14] = qHTS assay to test for compound auto fluorescence at 460 nm (blue) in HepG2 cell free culture (AID 720685)
Method in brief: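 Compound (23 nL) or DMSO pinned into cell-free MEM with 10% FBS; blue fluorescence read at 405/460 nm excitation/emission, expressed as auto-fluorescence equivalency to triamterene.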

[15] = qHTS assay to test for compound auto fluorescence at 535 nm (green) in HepG2 cell free culture (AID 720686)
[16] = qHTS assay to test for compound auto fluorescence at 460 nm (blue) in HepG2 cells (AID 720687)
Method in brief: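 Blue-channel autofluorescence (Ex/Em 405/460 nm, triamterene-equivalent) was measured after 1 hr compound exposure at 37 C, 5% CO2. Cells were HepG2, plated overnight at 37 C in MEM plus 10% FBS.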

[17] = qHTS assay to identify small molecule antagonists of the glucocorticoid receptor (GR) signaling pathway - cell viability counter screen (AID 720693); note: nearly all actives have a fitted effect of over 55% in size; note: potency is the fitted concentration of half-maximal effect
[18] = qHTS assay for identifying genotoxic compounds that show differential cytotoxicity against isogenic chicken DT40 cell lines with known DNA damage response pathways - wild type cell line (AID 743012); note: nearly all actives have a fitted effect of over 60% in size; note: potency is the fitted concentration of half-maximal effect
Method in brief: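 Using parental DT40 (300 cells/well), compounds delivered in DMSO incubate 40 h at 37 C/5% CO2. CellTiter-Glo reagent then stands 30 min at room temperature, and luminescence gives cell viability.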

[19] = qHTS assay for identifying genotoxic compounds that show differential cytotoxicity against isogenic chicken DT40 cell lines with known DNA damage response pathways - Rev3 mutant cell line (AID 743014); note: nearly all actives have a fitted effect of over 55% in size; note: potency is the fitted concentration of half-maximal effect
[20] = qHTS assay for identifying genotoxic compounds that show differential cytotoxicity against isogenic chicken DT40 cell lines with known DNA damage response pathways - Rad54/Ku70 mutant cell line (AID 743015); note: nearly all actives have a fitted effect of over 60% in size; note: potency is the fitted concentration of half-maximal effect
[21] = qHTS assay to identify small molecule antagonists of the androgen receptor (AR) signaling pathway - cell viability counter screen (AID 743033; note: nearly all actives have a fitted effect of over 45% in size)
[22] = qHTS assay to identify small molecule antagonists of the androgen receptor (AR) signaling pathway using the MDA cell line - cell viability counter screen (AID 743041; note: nearly all actives have a fitted effect of over 45% in size)
Method in brief: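 Cells were plated at 3,000 per well and left 5 h. Compounds in DMSO were then pinned in, followed by R1881. After 16 h at 37C, CellTiter-Fluor fluorescence gave viability.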

[23] = qHTS assay to identify small molecule antagonists of the thyroid receptor (TR) signaling pathway - cell viability counter screen (AID 743064); note: nearly all actives have a fitted effect of over 50% in size; note: potency is the fitted concentration of half-maximal effect
Method in brief: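 Fluorescence from CellTiter-Fluor, added after 23.5 h exposure at 37 °C, reported viability of GH3.TRE-Luc cells co-treated with compound and 1 nM T3. Measured in the same wells as the luciferase TR readout.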

[24] = qHTS assay to identify small molecule antagonists of the thyroid receptor (TR) signaling pathway (AID 743065); note: nearly all actives have a fitted effect of over 55% in size; note: potency is the fitted concentration of half-maximal effect
Method in brief: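 Antagonism measured as loss of luciferase signal in GH3 cells stably carrying a TRE-luciferase reporter, co-treated with compound and T3 (1 nM final) for 23.5 h at 37 C. Viability was read in the same well by CellTiter-Fluor.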

[25] = qHTS assay to identify small molecule antagonists of the estrogen receptor alpha (ER-alpha) signaling pathway - cell viability counter screen (AID 743074; calls by dose curve;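 note: HEK293 cells carrying ER-alpha-UAS-bla reporter stimulated with 17beta-estradiol; potency is the fitted concentration of half-maximal effect; nearly all actives have a fitted effect of over 45% in size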)
[26] = target: Estrogen receptor (Homo sapiens) (UniProt P03372); assay: qHTS assay to identify small molecule agonists of the estrogen receptor alpha (ER-alpha) signaling pathway (AID 743075; calls by dose curve;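 note: HEK293 GripTite cells with ER-alpha and UAS-driven beta-lactamase reporter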; note: potency is the fitted concentration of half-maximal effect)
[27] = target: Estrogen receptor (Homo sapiens) (UniProt P03372); assay: qHTS assay to identify small molecule agonists of the estrogen receptor alpha (ER-alpha) signaling pathway using the BG1 cell line (AID 743079); note: nearly all actives have a fitted effect of over 20% in size; note: potency is the fitted concentration of half-maximal effect
[28] = qHTS assay to identify small molecule antagonists of the estrogen receptor alpha (ER-alpha) signaling pathway using the BG1 cell line - cell viability counter screen (AID 743081);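 note: compound given together with 17beta-estradiol as the ER stimulus; series mostly up to about 70 µM; nearly all actives have a fitted effect of over 45% in size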
Aromatase (Homo sapiens) = Aromatase (Homo sapiens) (UniProt P11511); assay: qHTS assay to identify aromatase inhibitors (AID 743083); note: series mostly up to about 70 µM; nearly all actives have a fitted effect of over 55% in size
[29] = qHTS assay to identify aromatase inhibitors - cell viability counter screen (AID 743084)
[30] = target: Aryl hydrocarbon receptor (Homo sapiens) (UniProt P35869); assay: qHTS assay to identify small molecule that activate the aryl hydrocarbon receptor (AhR) signaling pathway (AID 743085);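 note: HG2L7.5c1 human HepG2 liver cells with stably integrated DRE-driven firefly reporter; series mostly up to about 70 µM; nearly all actives have a fitted effect of over 15% in size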
Method in brief: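 Cell line HG2L7.5c1 (human hepatoma, 20× DRE-luc). Plated, 5 h 37C, compound/DMSO added, 24 h 37C. CellTiter-Fluor 30 min 37C → fluorescence; then ONE-Glo 30 min RT → luminescence.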

[31] = qHTS assay to identify small molecule that activate the aryl hydrocarbon receptor (AhR) signaling pathway - cell viability counter screen (AID 743086)
Method in brief: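 Cytotoxicity counter screen: CellTiter-Fluor signal (30 min, 37 C) in 4000 HepG2 cells/well carrying the DRE-luciferase reporter, following 24 h compound exposure at 37 C.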

[32] = target: Peroxisome proliferator-activated receptor gamma (Homo sapiens) (UniProt P37231); assay: qHTS assay to identify small molecule agonists of the peroxisome proliferator-activated receptor gamma (PPARg) signaling pathway (AID 743094; active = well fitted activation curve with a large enough effect in the signal ratio in the repeat runs, not every such curve was filed as active; inconclusive = weak or mixed curves, or effect the other way; inactive = no such curve, though single readings can be large or run the other way; the % refers to the signal ratio)
Method in brief: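 Following 5 h plating at 37C, PPARg-bla HEK293H cells receive compound or DMSO for 17 h; fluorescence intensity is recorded after LiveBLAzer B/G loading for 1 h at room temperature.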

[33] = target: Acetylcholinesterase (Homo sapiens) (UniProt P22303); assay: Acetylcholinesterase (AChE) small molecule antagonists: enzyme-based qHTS assay with human liver microsomes (AID 1347399; calls by dose curve; note: nearly all actives have a fitted effect of over 60% in size); conditions: Potency: qHTS inhibition; outcome: qHTS inhibition
Method in brief: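 Recombinant human AChE (50 mU/mL in the enzyme mix) and human liver microsomes (0.25 mg/mL final) were preincubated with compound and NADPH (0.25 mg/mL final) for 30 min at 37 C. Acetylthiocholine/DTNB was then added; thiocholine was read colorimetrically after 10 min at room temperature.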

[34] = qHTS assay for small molecule agonists of the p53 signaling pathway (AID 651631; calls by dose curve; note: nearly all actives have a fitted effect of over 15% in size)
Method in brief: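 Read-out is beta-lactamase FRET fluorescence measured 2 h after substrate addition at room temperature, in HCT-116 cells with a p53 response element-driven reporter exposed to compounds for 16 h at 37 °C.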

[35] = tested on: thyroid hormone receptor (rat, GH3 cells); assay: qHTS assay to identify small molecule agonists of the thyroid receptor (TR) signaling pathway (AID 743066; calls by dose curve)
[36] = target: Estrogen receptor (Homo sapiens) (UniProt P03372); assay: qHTS assay to identify small molecule antagonists of the estrogen receptor alpha (ER-alpha) signaling pathway (AID 743069; active = well fitted curve in the direction sought with a large enough effect in the signal ratio in the repeat runs, not every such curve was filed as active; inconclusive = weak or mixed curves, or effect the other way; inactive = no such curve, though single readings can be large or run the other way; the % refers to the signal ratio)
Method in brief: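 ER-alpha-UAS-bla GripTite HEK293 line; 2% charcoal-stripped FBS overnight; plated, 4 hr 37C/5% CO2; cpd in DMSO + 17beta-estradiol, 18 hr 37C; LiveBLAzer B/G FRET substrate 2 hr RT; fluorescence intensity.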

[37] = qHTS assay to identify small molecule antagonists of the estrogen receptor alpha (ER-alpha) signaling pathway using the BG1 cell line (AID 743080; calls by dose curve;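 note: BG1 cells stimulated with 17beta-estradiol alongside compound; series mostly up to about 70 µM; nearly all actives have a fitted effect of over 25% in size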)
Method in brief: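 Quantitative HTS on the Tox21 10K library: BG1 cells with endogenous ER-alpha and ERE-luciferase reporter, 17beta-estradiol stimulation, 21.5 h compound exposure, luminescence endpoint with parallel fluorescence cytotoxicity counter-read.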

[38] = target: Acetylcholinesterase (Homo sapiens) (UniProt P22303); assay: Acetylcholinesterase (AChE) small molecule antagonists: fluorescence cell-based qHTS assay (AID 1347398; calls by dose curve; note: nearly all actives have a fitted effect of over 50% in size); conditions: Potency: AChE activity; outcome: AChE activity
Method in brief: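 Read-out is Thiolite Green fluorescence at Ex/Em = 490/520 nm, formed by reaction with thiocholine released when cellular AChE in SH-SY5Y cells hydrolyzes acetylthiocholine. Compounds were preincubated 30 min at 37 C before substrate.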

Measured: Potency

Sequence of Acetylcholinesterase (Homo sapiens) (P22303 whole entry, looked up): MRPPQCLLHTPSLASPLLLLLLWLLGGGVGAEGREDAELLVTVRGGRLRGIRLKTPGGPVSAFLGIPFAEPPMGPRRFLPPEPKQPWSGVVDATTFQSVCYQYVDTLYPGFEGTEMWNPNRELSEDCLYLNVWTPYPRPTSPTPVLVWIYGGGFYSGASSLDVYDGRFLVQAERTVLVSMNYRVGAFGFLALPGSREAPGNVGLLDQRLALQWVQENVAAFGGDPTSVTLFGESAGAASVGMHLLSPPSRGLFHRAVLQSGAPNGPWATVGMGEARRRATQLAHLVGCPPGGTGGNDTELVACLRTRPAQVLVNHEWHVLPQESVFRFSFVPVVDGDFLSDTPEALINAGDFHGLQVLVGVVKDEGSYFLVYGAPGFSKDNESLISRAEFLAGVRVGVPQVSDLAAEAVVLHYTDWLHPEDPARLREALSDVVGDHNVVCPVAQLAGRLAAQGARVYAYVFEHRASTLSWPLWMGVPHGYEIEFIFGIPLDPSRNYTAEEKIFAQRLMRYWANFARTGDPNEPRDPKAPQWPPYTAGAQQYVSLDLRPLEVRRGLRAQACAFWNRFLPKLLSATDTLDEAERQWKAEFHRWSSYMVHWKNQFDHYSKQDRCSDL
Sequence of Estrogen receptor (Homo sapiens) (P03372 whole entry, looked up): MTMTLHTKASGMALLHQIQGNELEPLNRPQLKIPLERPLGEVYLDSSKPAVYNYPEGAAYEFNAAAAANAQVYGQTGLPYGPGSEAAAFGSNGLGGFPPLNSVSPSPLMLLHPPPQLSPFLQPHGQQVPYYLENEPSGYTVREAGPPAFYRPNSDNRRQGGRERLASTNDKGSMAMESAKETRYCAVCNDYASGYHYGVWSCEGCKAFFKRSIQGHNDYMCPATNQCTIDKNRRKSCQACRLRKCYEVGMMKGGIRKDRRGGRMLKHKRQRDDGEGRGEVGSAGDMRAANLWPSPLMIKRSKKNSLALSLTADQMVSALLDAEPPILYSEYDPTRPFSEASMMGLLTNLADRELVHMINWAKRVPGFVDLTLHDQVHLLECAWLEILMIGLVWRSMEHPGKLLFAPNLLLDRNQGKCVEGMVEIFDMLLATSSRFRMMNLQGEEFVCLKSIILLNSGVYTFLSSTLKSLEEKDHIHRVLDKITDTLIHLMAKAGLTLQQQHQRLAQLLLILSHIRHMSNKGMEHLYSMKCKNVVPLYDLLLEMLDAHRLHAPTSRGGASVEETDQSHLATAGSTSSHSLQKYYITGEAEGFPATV
Sequence of Aryl hydrocarbon receptor (Homo sapiens) (P35869 whole entry, looked up): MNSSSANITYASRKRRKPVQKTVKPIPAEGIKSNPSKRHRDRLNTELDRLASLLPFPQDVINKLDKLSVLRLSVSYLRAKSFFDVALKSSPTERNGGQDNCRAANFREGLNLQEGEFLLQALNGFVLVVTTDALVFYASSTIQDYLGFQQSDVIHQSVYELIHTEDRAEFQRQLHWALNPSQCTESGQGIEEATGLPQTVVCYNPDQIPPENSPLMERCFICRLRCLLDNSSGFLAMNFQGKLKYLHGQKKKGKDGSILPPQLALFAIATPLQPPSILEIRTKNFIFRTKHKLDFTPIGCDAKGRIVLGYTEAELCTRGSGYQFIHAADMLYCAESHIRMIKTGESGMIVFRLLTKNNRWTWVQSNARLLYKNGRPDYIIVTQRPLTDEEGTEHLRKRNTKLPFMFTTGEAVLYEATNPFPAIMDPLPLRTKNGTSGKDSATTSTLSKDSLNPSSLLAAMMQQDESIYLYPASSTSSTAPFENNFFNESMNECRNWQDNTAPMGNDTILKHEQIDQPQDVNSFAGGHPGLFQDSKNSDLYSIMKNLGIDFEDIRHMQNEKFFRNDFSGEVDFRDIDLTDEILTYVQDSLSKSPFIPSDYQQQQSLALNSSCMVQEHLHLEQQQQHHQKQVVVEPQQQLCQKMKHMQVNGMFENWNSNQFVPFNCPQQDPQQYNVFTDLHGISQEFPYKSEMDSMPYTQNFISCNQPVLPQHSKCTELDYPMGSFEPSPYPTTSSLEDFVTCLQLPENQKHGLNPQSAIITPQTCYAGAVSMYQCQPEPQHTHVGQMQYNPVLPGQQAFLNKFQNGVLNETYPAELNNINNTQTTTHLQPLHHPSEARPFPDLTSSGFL
Sequence of Aromatase (Homo sapiens) (P11511 whole entry, looked up): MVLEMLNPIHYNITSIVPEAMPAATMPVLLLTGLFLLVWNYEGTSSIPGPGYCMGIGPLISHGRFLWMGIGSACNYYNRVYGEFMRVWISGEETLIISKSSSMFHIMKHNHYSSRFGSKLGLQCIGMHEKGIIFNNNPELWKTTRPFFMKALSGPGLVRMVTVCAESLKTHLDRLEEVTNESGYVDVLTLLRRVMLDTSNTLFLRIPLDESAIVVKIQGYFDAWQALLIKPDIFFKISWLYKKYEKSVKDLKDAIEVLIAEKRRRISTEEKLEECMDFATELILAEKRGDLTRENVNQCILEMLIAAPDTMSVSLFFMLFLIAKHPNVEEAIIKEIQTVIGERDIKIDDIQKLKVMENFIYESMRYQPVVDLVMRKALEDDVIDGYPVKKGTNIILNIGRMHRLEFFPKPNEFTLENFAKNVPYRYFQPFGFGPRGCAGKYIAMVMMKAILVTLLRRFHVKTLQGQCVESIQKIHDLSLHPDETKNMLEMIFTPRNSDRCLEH
Sequence of Peroxisome proliferator-activated receptor gamma (Homo sapiens) (P37231 whole entry, looked up): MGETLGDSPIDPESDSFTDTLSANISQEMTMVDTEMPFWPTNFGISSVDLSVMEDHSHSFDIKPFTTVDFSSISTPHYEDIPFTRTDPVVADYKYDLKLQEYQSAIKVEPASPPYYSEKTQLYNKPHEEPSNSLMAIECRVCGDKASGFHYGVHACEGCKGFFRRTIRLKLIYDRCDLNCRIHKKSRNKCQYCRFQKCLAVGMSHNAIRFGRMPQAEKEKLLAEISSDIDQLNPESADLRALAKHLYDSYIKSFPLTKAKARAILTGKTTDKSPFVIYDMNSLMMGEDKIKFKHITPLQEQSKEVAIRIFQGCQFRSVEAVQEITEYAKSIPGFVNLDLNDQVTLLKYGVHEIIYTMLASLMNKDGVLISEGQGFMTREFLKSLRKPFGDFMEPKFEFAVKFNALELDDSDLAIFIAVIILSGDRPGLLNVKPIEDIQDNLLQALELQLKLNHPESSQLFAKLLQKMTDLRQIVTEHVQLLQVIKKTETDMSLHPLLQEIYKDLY

C#C[C@]1(OC(=O)CCCCCC)CC[C@H]2[C@@H]3CCC4=CC(=O)CC[C@@H]4[C@H]3CC[C@@]21C
active: [2] 29.8 µM | [5] 8.41 µM | [17] 21.3 µM | [18] 2.66 µM | [19] 5.96 µM | [20] 5.96 µM | [23] 11.9 µM | [24] 11.9 µM | [25] 19 µM | [26] 0.338 µM [inconclusive] | [27] 0.596 µM
not listed: [33] | [34] | [35] | [36] | [37] | [38]
inactive: all other assays above

COc1ccc2cc(S(=O)(=O)N[C@H](CC(=O)N[C@H](Cc3ccc(CN4[C@H](C)CCC[C@@H]4C)cc3)C(=O)N(C)C(C)C)c3ccc4c(c3)OCO4)ccc2c1
inactive: [33]

Clc1ccc([C@@H]2C[C@H]3CC[C@@H]2N3)cn1
not listed: [5] | [25] | [28] | [33] | [38]
inactive: all other assays above

SC1CCCCC1
inactive: [38] | [33]
